These results are taken from ChEMBL document CHEMBL2218924, “A broad activity screen in support of a chemogenomic map for kinase signalling research and drug discovery” (Biochem J, 2013).

Assay [1] deals with Mitogen-activated protein kinase 10 (Homo sapiens) (UniProt P53779). Particulars: at 10 µM.
The target in assay [2] is Vascular endothelial growth factor receptor 2 (Homo sapiens) (UniProt P35968). Conditions: at 1 µM.
Assay [3] has the same target. Conditions: at 10 µM.
In assay [4] the target is LIM domain kinase 1 (Homo sapiens) (UniProt P53667). Conditions: at 1 µM.
Chain of LIM domain kinase 1 (Homo sapiens) (P53667 whole entry, looked up, the tested form may be a part): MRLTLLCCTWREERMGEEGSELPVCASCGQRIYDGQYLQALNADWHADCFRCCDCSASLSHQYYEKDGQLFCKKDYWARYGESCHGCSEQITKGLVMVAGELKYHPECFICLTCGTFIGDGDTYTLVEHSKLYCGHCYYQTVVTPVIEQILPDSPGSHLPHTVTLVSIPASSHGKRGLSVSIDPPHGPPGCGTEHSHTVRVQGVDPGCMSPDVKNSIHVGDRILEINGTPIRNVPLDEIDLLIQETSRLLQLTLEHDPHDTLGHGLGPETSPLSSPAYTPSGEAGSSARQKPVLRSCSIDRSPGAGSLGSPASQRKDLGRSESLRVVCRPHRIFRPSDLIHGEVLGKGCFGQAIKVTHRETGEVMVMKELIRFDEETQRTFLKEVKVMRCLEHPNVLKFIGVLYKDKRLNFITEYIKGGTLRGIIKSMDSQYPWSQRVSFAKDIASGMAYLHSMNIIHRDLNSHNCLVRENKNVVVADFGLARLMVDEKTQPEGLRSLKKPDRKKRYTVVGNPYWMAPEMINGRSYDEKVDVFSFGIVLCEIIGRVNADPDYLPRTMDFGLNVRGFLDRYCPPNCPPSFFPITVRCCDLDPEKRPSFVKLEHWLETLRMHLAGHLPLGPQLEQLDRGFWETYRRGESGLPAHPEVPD
For assay [5] the target is unchanged. Conditions: at 10 µM.
For assay [6], the target named is T1, Serine/threonine-protein kinase STK11 (Homo sapiens) (UniProt Q15831).
T1 sequence (whole entry): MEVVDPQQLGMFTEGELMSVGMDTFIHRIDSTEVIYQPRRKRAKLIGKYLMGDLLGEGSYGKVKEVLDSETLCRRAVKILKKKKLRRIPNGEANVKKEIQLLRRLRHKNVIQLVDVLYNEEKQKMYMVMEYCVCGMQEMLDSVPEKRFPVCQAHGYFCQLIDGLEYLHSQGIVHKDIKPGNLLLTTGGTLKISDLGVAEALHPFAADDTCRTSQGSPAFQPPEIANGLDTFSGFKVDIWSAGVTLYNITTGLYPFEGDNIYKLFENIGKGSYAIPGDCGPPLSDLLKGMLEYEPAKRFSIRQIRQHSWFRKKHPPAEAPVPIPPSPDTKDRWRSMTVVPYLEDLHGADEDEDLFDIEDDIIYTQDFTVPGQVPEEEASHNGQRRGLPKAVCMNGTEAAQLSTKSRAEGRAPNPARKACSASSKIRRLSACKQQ
Conditions: at 1 µM.

Assay [7] addresses T1, Serine/threonine-protein kinase STK11 (Homo sapiens). Particulars: at 10 µM.
The target in assay [8] is Serine/threonine-protein kinase 10 (Homo sapiens) (UniProt O94804). Conditions: at 1 µM.
Chain of Serine/threonine-protein kinase 10 (Homo sapiens) (O94804 whole entry, looked up): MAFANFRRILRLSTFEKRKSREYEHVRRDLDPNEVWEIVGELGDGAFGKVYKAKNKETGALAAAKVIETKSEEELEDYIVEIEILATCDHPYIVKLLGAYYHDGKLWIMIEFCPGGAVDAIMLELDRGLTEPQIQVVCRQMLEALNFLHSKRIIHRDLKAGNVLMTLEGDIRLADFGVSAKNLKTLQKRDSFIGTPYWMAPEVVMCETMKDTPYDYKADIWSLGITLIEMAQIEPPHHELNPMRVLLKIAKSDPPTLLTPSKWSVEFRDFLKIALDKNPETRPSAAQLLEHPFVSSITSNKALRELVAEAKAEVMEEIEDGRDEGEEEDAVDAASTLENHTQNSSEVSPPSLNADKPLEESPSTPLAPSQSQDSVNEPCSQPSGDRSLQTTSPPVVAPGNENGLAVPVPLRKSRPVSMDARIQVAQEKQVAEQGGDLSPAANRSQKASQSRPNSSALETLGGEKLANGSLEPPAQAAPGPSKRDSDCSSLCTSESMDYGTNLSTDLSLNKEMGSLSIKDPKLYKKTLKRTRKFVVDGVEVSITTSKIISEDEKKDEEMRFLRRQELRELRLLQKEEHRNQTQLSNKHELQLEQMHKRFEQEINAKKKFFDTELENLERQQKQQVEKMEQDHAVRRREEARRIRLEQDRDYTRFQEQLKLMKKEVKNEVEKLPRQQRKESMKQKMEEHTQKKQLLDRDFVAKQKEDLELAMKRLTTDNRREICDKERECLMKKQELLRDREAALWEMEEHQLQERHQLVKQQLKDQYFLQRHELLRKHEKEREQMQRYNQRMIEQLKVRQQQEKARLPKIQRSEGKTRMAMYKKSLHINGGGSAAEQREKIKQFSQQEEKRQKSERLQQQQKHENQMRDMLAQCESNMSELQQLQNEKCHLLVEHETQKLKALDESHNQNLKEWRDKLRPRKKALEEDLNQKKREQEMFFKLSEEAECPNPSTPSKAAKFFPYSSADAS
The target is the same in assay [9]. Conditions: at 10 µM.
The target in assay [10] is Tyrosine-protein kinase Lck (Homo sapiens) (UniProt P06239). Conditions: at 1 µM.
Chain of Tyrosine-protein kinase Lck (Homo sapiens) (P06239 2-509 limits assumed): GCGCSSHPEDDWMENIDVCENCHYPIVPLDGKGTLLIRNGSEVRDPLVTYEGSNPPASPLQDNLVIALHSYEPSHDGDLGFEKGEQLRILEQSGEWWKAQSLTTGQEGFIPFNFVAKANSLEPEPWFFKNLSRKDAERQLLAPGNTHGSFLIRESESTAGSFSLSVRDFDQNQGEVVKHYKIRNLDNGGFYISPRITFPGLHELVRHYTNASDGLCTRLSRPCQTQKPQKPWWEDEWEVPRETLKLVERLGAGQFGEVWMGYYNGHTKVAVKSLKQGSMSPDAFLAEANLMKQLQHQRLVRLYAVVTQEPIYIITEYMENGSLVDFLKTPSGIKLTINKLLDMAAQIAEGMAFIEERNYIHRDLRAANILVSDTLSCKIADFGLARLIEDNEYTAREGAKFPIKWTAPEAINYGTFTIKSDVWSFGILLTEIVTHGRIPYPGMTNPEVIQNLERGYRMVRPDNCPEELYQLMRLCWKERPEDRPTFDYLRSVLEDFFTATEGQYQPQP
Assay [11] has the same target. Particulars: at 10 µM.
For assay [12] the target is unchanged. Particulars: at 1 µM. This is another data set of the same source.
The target is the same in assay [13]. Particulars: at 10 µM. The source holds these as a separate data set.
In assay [14] the target is Tyrosine-protein kinase Lyn (Homo sapiens) (UniProt P07948). Particulars: at 1 µM.
Chain of Tyrosine-protein kinase Lyn (Homo sapiens) (P07948 2-512 limits assumed): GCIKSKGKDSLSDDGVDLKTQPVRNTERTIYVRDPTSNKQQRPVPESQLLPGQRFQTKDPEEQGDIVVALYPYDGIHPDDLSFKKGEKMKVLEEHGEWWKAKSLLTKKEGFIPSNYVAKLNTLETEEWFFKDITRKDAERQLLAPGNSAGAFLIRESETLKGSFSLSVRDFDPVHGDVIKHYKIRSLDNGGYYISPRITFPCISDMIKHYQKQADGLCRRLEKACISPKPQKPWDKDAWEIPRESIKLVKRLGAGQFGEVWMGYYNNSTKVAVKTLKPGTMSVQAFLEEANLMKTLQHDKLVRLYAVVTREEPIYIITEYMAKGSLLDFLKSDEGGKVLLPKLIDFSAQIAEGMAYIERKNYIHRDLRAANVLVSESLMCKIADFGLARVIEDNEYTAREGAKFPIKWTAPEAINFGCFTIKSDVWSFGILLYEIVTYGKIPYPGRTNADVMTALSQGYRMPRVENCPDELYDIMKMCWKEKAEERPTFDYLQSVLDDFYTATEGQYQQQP
Assay [15] shares this target. Conditions: at 10 µM.
For assay [16], the target named is Mitogen-activated protein kinase 3 (Homo sapiens) (UniProt P27361). Conditions: at 1 µM.
Chain of Mitogen-activated protein kinase 3 (Homo sapiens) (P27361 whole entry): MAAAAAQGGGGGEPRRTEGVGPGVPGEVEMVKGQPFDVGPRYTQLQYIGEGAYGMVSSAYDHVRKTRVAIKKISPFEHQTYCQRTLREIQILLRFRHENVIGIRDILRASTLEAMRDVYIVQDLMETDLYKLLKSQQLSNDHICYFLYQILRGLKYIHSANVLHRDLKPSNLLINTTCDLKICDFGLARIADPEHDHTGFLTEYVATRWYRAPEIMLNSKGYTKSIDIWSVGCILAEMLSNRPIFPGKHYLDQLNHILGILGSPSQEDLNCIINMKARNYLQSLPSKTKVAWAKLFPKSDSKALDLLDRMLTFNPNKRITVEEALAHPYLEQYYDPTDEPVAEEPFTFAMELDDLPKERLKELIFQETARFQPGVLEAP
Assay [17] shares this target. Conditions: at 10 µM.
Assay [18] deals with Mitogen-activated protein kinase 1 (Homo sapiens) (UniProt P28482). Conditions: at 1 µM.
Chain of Mitogen-activated protein kinase 1 (Homo sapiens) (P28482 whole entry): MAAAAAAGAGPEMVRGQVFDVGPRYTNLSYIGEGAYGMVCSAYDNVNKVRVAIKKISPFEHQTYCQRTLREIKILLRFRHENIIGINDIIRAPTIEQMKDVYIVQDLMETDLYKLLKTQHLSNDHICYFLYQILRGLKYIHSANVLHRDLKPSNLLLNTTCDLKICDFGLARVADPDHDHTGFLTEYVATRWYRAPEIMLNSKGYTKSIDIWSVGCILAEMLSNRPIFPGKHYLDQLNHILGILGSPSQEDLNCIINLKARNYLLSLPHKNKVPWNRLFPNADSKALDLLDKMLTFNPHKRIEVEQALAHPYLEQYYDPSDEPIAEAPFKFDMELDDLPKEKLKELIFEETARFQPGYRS
For assay [19] the target is unchanged. Conditions: at 10 µM.
Assay [20] deals with MAP kinase-activated protein kinase 2 (Homo sapiens) (UniProt P49137). Particulars: at 1 µM.
Chain of MAP kinase-activated protein kinase 2 (Homo sapiens) (P49137 whole entry, looked up): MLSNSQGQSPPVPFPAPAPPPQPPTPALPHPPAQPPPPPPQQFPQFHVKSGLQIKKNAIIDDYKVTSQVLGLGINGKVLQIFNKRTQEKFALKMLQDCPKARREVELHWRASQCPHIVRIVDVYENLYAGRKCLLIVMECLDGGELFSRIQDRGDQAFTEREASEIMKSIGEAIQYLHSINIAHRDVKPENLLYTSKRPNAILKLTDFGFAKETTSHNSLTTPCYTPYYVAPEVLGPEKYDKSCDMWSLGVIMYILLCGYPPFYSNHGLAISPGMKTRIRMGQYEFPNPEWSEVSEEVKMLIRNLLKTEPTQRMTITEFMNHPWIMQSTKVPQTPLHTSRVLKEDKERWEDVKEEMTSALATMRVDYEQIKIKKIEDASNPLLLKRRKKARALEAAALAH

Chain of Mitogen-activated protein kinase 10 (Homo sapiens) (P53779 whole entry): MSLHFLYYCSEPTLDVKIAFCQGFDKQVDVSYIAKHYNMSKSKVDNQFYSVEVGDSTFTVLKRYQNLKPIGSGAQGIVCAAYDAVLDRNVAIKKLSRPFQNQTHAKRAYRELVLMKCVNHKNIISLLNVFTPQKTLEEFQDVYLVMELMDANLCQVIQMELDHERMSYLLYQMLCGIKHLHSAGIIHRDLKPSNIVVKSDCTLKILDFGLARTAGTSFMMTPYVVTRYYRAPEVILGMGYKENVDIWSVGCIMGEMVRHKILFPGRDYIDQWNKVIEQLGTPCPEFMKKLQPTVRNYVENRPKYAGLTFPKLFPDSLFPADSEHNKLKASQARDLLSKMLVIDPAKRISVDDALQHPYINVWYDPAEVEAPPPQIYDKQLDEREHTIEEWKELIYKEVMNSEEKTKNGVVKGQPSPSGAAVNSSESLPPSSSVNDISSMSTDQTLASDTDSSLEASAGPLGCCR

Take `COc1cc2ncnc(N3CCN(C(=O)Nc4ccc(Oc5ccccc5)cc4)CC3)c2cc1OC`: the residual activity amounted to 89% in assay [1]; 80% in assay [2]; 38% in assay [3]; 54% in assay [4]; 14% in assay [5]; 99% in assay [6]. In addition, the residual activity came out at 89% in assay [7]; 90% in assay [8]; 85% in [9]; 98% in assay [10]; 59% in [11]; 92% in assay [12]. For the same molecule, the residual activity in [13] worked out at 68%; in [14] it was 98%; in assay [15], 100%; in assay [16] it was 76%; in assay [17], 95%; in [18], 106%. Further, the residual activity was 105% in assay [19] and 99% in [20].
In the case of `O=C1Nc2ccc(Br)cc2/C1=C\c1cc2c([nH]1)CCCC2`, the residual activity in assay [2] amounted to 12%; in assay [3], 4%; in [6], 97%; in assay [7], 99%; in assay [8] it was 74%; in [9], 76%. The residual activity in assay [14] was 21%; in assay [15], 22%; in assay [18] it was 104%; in [19] it was 106%; in assay [20], 108%.
Turning to `CN(C)CCCn1cc(C2=C(c3c[nH]c4ccccc34)C(=O)NC2=O)c2ccccc21`, the residual activity is 101% in [1]; 61% in [2]; 14% in assay [3]; 117% in [4]; 73% in [5]; 105% in assay [6]. Besides, the residual activity in assay [7] turned out to be 102%; in assay [8] it was 33%; in assay [9], 15%; in assay [10], 109%; in assay [11], 49%; in assay [12], 80%. Besides, the residual activity in [13] is 43%; in assay [14], 79%; in assay [15], 22%; in [20] it was 108%.
Regarding `CO[C@@H]1[C@H](N(C)C(=O)c2ccccc2)C[C@H]2O[C@]1(C)n1c3ccccc3c3c4c(c5c6ccccc6n2c5c31)C(=O)NC4`, the residual activity in assay [1] came to 27%; in assay [2], 3%; in [3], 2%; in assay [4] it was 22%; in assay [5], 4%; in [6], 95%. The residual activity in [7] stood at 93%; in [8] it was 21%; in [9], 9%; in [10], 13%; in [11], 5%; in assay [12] it was 5%. Also, the residual activity in [13] amounted to 6%; in assay [14], 6%; in assay [15], 2%; in [16], 75%; in [18] it was 101%; in [19], 98%. In addition, the residual activity in [20] was 75%.
For the molecule `COc1cc2ncnc(Nc3ccc(Oc4ccccc4)cc3)c2cc1OC`, the residual activity amounted to 148% in assay [1]; 49% in assay [2]; 7% in assay [3]; 78% in assay [4]; 34% in assay [5]; 102% in assay [6]. For the same molecule, the residual activity is 93% in assay [7]; 0% in assay [10]; -1% in [11]; -2% in [12]; 0% in assay [13]; 1% in [14]. Besides, the residual activity was found to be 1% in assay [15]; 83% in [16]; 113% in [17]; 96% in [18]; 94% in [19]; 95% in assay [20].
As for `O=C1NC(=O)/C(=C\c2ccc3nccnc3c2)S1`, the residual activity in assay [1] turned out to be 104%; in assay [2], 87%; in assay [3] it was 63%; in assay [4] it was 91%; in [5] it was 81%; in [6], 90%. For the same molecule, the residual activity in [7] is 78%; in assay [8], 71%; in assay [9], 35%; in [10] it was 108%; in assay [11], 84%; in assay [12], 81%. The residual activity was found to be 61% in [13]; 99% in assay [14]; 89% in [15]; 82% in assay [16]; 77% in assay [17]; 98% in assay [18]. The residual activity amounted to 96% in assay [19] and 87% in [20].
Consider `Ic1cccc(CSc2nnc(-c3ccncc3)o2)c1`, for which the residual activity in assay [1] came out at 68%; in [2] it was 77%; in assay [3], 65%; in assay [4] it was 84%; in [5], 75%; in [6], 96%. Also, the residual activity in assay [7] came to 94%; in assay [8] it was 104%; in assay [9], 95%; in assay [10] it was 58%; in [11], 66%; in assay [12], 82%. Besides, the residual activity in assay [13] was found to be 87%; in assay [14], 63%; in assay [15] it was 47%; in [16], 82%; in assay [17] it was 82%; in assay [18] it was 111%. Moreover, the residual activity in assay [19] amounted to 83%; in assay [20], 77%.
On to `O=C1c2ccccc2-[n+]2ccc3c([nH]c4ccccc43)c21`, for which the residual activity in assay [1] amounted to 62%; in assay [2], 88%; in assay [3], 78%; in [4], 91%; in assay [5], 88%; in assay [6] it was 100%. Further, the residual activity is 97% in [7]; 94% in [8]; 90% in [9]; 85% in assay [10]; 69% in assay [11]; 81% in assay [12]. The residual activity amounted to 74% in assay [13]; 88% in assay [14]; 65% in assay [15]; 85% in assay [16]; 94% in [17]; 107% in [18]. In addition, the residual activity in [19] stood at 108%; in [20] it was 81%.
Take `Cc1cncc2cccc(S(=O)(=O)N3CCCN(C(=O)CN)C[C@H]3C)c12`: the residual activity in assay [1] was found to be 124%; in assay [2], 99%; in assay [3], 74%; in assay [4] it was 92%; in assay [5] it was 51%; in assay [6], 91%. The residual activity was found to be 69% in [7]; 54% in assay [8]; 21% in [9]; 97% in assay [10]; 68% in [11]; 84% in [12]. The residual activity in assay [13] came to 78%; in assay [14] it was 82%; in assay [15], 46%; in [16], 79%; in [17], 86%; in assay [20], 88%.
On to `Cc1cccc(-c2[nH]c(C(C)(C)C)nc2-c2ccc3c(c2)OCO3)n1`, for which the residual activity in [1] was 85%; in assay [2] it was 101%; in assay [3], 79%; in assay [5], 95%; in assay [6] it was 102%; in assay [7], 101%. In addition, the residual activity in assay [8] came to 87%; in [9], 106%; in [10], 146%; in [11], 86%; in [12], 95%; in assay [13], 92%. The residual activity in assay [14] amounted to 91%; in assay [15] it was 76%; in assay [16] it was 90%; in [17], 94%; in assay [18], 105%; in [20], 92%.
Consider `CC#CC(=O)Nc1cc2c(Nc3ccc(F)c(Cl)c3)ncnc2cn1`, for which the residual activity in [1] amounted to 61%; in [2], 107%; in assay [3], 86%; in [4], 100%; in [5], 91%; in assay [6], 102%. Besides, the residual activity in [7] was 98%; in [8], 96%; in [9], 86%; in assay [10] it was 105%; in assay [11], 71%; in [12] it was 97%. The residual activity in [13] was determined as 84%; in [14], 78%; in assay [15] it was 51%; in assay [16], 100%; in assay [17], 88%; in assay [18], 101%. Also, the residual activity in assay [19] worked out at 103%; in assay [20] it was 89%.
Regarding `Nc1ccc2ncnc(NCCc3ccc(Oc4ccccc4)cc3)c2c1`, the residual activity was 80% in assay [1]; 79% in assay [2]; 53% in assay [3]; 106% in assay [4]; 80% in assay [5]; 105% in assay [6]. Moreover, the residual activity was 94% in assay [7]; 92% in assay [8]; 75% in assay [9]; 76% in assay [10]; 45% in assay [11]; 83% in assay [12]. Further, the residual activity came to 20% in assay [13]; 24% in assay [14]; 11% in [15]; 122% in [16]; 74% in [17]; 104% in [18]. The residual activity in assay [19] stood at 86%; in [20], 70%.
Turning to `COc1cc2ncc(-c3ccccc3)nc2cc1OC`, the residual activity in assay [1] is 79%; in [8] it was 90%; in assay [9] it was 88%; in assay [11] it was 75%; in assay [12], 86%; in assay [13], 80%. The residual activity in assay [14] was 67%; in assay [15] it was 58%; in assay [16], 89%; in assay [17] it was 81%.
